A short description of assay [1]: HPAF-II Cancer Cell Toxicity qHTS against the NCATS CANVASS Library (AID 1347346). Note: nearly all actives have a fitted effect of over 55% in size. Note: potency is the fitted concentration of half-maximal effect. The method, boiled down: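 HPAF-II cells were seeded at 1000 cells/well, allowed to settle for 4 h at 37 degrees C, then exposed to compounds in an 11-point series for 72 h. Viability was read by CellTiter-Glo luminescence.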
(In general: Quantitative high-throughput screening tests each substance at several concentrations.)

The nature of assay [2]: HPAF-II 24hr Apoptosis Induction qHTS against the NCATS CANVASS Library (AID 1347356). The method, boiled down: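 HPAF-II cells (500/well) in DMEM + 10% FBS were treated with an 11-point compound series for 24 hours at 37 degrees C. Caspase-3/7 activity was then read by Caspase-Glo DEVD luminescence after 15 min.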
Assay [3] in a line: HEK293 18hr Apoptosis Induction qHTS against the NCATS CANVASS Library (AID 1347357). Summed up:
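HEK293 cells (500/well, DMEM + 10% FBS) treated with an 11-point series for 18 h at 37 degrees C. Caspase-3/7 activity read by Caspase-Glo luminescence after 15 min at room temperature.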

The nature of assay [4]: HPAF-II 12hr Apoptosis Induction qHTS against the NCATS CANVASS Library (AID 1347358). The method, boiled down: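 HPAF-II cells (500/well, DMEM + 10% FBS) were exposed to compounds for 12 hours at 37 degrees C. Caspase-3/7 activity was then read by Caspase-Glo 3/7 luminescence after 15 min at room temperature.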
Assay [5] can be described thus: HPAF-II 18hr Apoptosis Induction qHTS against the NCATS CANVASS Library (AID 1347360). The method, boiled down: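 HPAF-II cells at 500/well were exposed for 18 h at 37 C to an 11-point compound series. Caspase-3/7 activity was read by Caspase-Glo luminescence after 15 min at RT.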
A short description of assay [6]: HEK293 12hr Apoptosis Induction qHTS against the NCATS CANVASS Library (AID 1347361). The method, boiled down:
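HEK293 cells (500/well) were exposed to an 11-point qHTS concentration series for 12 hours at 37 degrees C. Caspase-3/7 activity was then read by DEVD-substrate luciferase luminescence after 15 min at room temperature.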

Assay [7] has as its system NAD(P)H diaphorase (Clostridium kluyveri). Kind of assay: Diaphorse counterscreen qHTS: Assay Interference Panel against the NCATS CANVASS Library (AID 1347362). The method, boiled down:
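Clostridium kluyveri diaphorase in PBS with 0.01% Tween-20 was preincubated 15 min at room temperature in the dark with compounds (11-point series). Resorufin fluorescence (ex 525/20, em 598/25) was read 5 min after adding resazurin/NADH.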
(Counterscreens check selectivity or assay interference.)

The target of assay [8] is Luciferin 4-monooxygenase (Photinus pyralis) (UniProt P08659). Nature of the assay: Firefly luciferase counterscreen qHTS: Assay Interference Panel against the NCATS CANVASS Library (AID 1347363). Note: series mostly up to about 57 µM. Summed up:
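Purified P. pyralis luciferase was added to compounds (11-point series) preincubated 15 min at room temperature with substrate containing 0.013 mM D-luciferin and 0.013 mM ATP; luminescence was read after 5 min.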

A short description of assay [9]: qHTS for ATAD5 Antagonist screened against the NCATS CANVASS Library (AID 1347370). Note: nearly all actives have a fitted effect of over 65% in size. Note: potency is the fitted concentration of half-maximal effect. Summed up:
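HEK293T cells with a stably integrated ATAD5-controlled luciferase reporter were exposed to compounds (11-pt) alongside 10 uM 5-fluorouridine as ATAD5 stabilizer for 16hr at 37C. Viability was read by CellTiter-Fluor fluorescence, then ATAD5 by luminescence.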

Assay [10] in a line: J3T Cancer Cell Toxicity qHTS against the NCATS CANVASS Library (AID 1347371). Note: potency is the fitted concentration of half-maximal effect. Summed up:
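J3T dog glioma cells (500 cells/well) were exposed to compounds in an 11-point series for 72 hr at 37C, 5% CO2. Cytotoxicity was read as ATP content by CellTiterGlo luminescence.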

Assay [11] deals with Nuclear receptor subfamily 1 group I member 3 (Homo sapiens) (UniProt Q14994). Nature of the assay: qHTS for Constitutive Androstane Receptor (CAR) Antagonist screened against the NCATS CANVASS Library (AID 1347372). Note: potency is the fitted concentration of half-maximal effect. The method, boiled down: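 HepG2 cells stably carrying hCAR and a CYP2B6-2.2kb luciferase reporter were exposed to compounds plus 50 nM CITCO for 24hr at 37C. CAR activity was read by ONE-Glo luminescence, with viability measured first by CellTiter-Fluor.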

Assay [12] has the same target. Nature of the assay: qHTS for Constitutive Androstane Receptor (CAR) Agonist screened against the NCATS CANVASS Library (AID 1347373).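 Note: every well also contained 1.5 µM PK11195 alongside the test compound.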 Summed up: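 HepG2 cells stably expressing hCAR and a CYP2B6-2.2kb luciferase reporter were treated for 24hr at 37C with compounds (11-point qHTS) in the presence of 1.5uM PK11195. Reporter activation was read by ONE-Glo luminescence.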

A short description of assay [13]: qHTS for Hypoxia signaling pathway (HIF-1) agonists against the NCATS CANVASS Library (AID 1347375). The method, boiled down: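 HRE-bla ME-180 cells (beta-lactamase reporter under hypoxia responsive element) in 0.5% dialyzed FBS medium, 5 h at 37C, then compound 17 h, 11-point qHTS series. CCF4-AM FRET substrate 2 h RT; 460/530 nm emission read.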
Assay [14] can be described thus: 10-beta competent E. coli microbial cell viability qHTS against the NCATS CANVASS Library (AID 1347376). Note: series mostly up to about 46 µM. The method, boiled down:
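10-beta competent E. coli (0.9 OD culture diluted to 0.2 OD) exposed to compounds in an 11-point qHTS series, incubated overnight at 37C, 5% CO2. Viability read as ATP by BacTiter-Glo luminescence after 20 min at room temperature.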

Assay [15] can be described thus: Cytotoxicity qHTS for assessment of Hepg2 cells membrane integrity screened against the NCATS CANVASS Library (AID 1347387). The method, boiled down: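 HepG2 cells (2000/well) attached overnight at 37C, then received compounds in an 11-point series at 0.59 nM - 46 uM final for 5 hr. LDH release was detected fluorometrically (ex 560/em 590 nm) with CytoTox-ONE reagent after 10 min at room temperature.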

Assay [16] is described as follows: qHTS for activators of dead-cell proteases activity screened against the NCATS CANVASS Library (AID 1347392).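 Note: luminescence from protease leaking out of membrane-damaged cells cleaving impermeant substrate; rising signal means more cytotoxicity.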 The method, boiled down: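 HepG2 cells (2000/well) attached 18 h at 37C, then exposed 5 h to compounds (11-point qHTS). Dead-cell protease activity read as luminescence from cell-impermeant AAF-aminoluciferin substrate after 15 min at room temperature.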

A short description of assay [17]: Viability qHTS for inhibitors of the SERCaMP assay screened against the NCATS CANVASS Library (AID 1347400). Note: nearly all actives have a fitted effect of over 70% in size. Note: potency is the fitted concentration of half-maximal effect. The method, boiled down:
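SH-SY5Y-GLuc SERCaMP MJH297-derived cells (1000 cells/well) were pre-incubated 4 h at 37C, then exposed to compounds for 48 h. Viability was read as CellTiter-Glo luminescence; bortezomib served as positive control.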

A short description of assay [18]: MCF7 Cancer Cell Toxicity qHTS against the NCATS CANVASS Library (AID 1347369). Summed up: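 MCF7 cells (500/well) were exposed 72 h at 37 °C to compounds in an 11-point series. Viability was read as ATP content by CellTiterGlo luminescence.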
Assay [19] can be described thus: qHTS for Activators of p53 Stress Response Pathway screened against the NCATS CANVASS Library (AID 1347388). The method, boiled down:
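p53RE-bla HCT-116 cells (4000/well) were plated 5 h at 37C, exposed to compounds for 16 h at 37C over an 11-point concentration series, then loaded with CCF4 for 2 h at room temperature; 460/530 nm emission ratio read.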

The record followed here is PubChem BioAssay (NCATS).

Inconclusive results are not listed. Active and inactive are the calls of the source. Calls come from the whole dose curve; as a rule, active = well fitted curve in the direction sought with a large enough effect; inconclusive = small, poorly fitted or top-dose-only effect, or another doubt; inactive = no such curve, though single readings can be large; an effect the other way counts as inactive or inconclusive.

Chain of Nuclear receptor subfamily 1 group I member 3 (Homo sapiens) (Q14994 whole entry, looked up): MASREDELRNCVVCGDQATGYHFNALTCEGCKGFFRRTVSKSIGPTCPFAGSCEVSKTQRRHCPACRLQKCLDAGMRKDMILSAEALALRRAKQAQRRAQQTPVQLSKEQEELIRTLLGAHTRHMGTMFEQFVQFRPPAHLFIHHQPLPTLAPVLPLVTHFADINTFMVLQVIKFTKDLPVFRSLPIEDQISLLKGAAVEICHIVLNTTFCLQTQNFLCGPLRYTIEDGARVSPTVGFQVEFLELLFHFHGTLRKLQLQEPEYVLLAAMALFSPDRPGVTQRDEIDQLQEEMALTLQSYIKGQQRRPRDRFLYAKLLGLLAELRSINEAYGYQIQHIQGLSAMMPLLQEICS
Chain of Luciferin 4-monooxygenase (Photinus pyralis) (P08659 whole entry, looked up): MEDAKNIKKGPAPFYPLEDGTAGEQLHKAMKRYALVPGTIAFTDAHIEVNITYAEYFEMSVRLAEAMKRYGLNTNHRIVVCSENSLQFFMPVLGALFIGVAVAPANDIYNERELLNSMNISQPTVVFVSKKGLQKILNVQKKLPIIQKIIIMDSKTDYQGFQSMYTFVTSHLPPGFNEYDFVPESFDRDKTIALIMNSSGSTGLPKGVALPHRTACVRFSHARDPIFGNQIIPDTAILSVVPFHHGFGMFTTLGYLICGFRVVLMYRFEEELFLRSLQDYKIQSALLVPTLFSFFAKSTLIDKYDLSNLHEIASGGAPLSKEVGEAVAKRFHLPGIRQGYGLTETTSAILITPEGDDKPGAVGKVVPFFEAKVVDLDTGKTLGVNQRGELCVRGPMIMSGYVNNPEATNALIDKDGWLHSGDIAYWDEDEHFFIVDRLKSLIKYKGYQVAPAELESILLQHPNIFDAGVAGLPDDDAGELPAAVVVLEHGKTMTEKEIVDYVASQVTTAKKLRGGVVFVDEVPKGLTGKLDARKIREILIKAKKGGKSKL

For `C/C(=C\[C@H](C)C(=O)/C=C/CC1CC(=O)NC(=O)C1)[C@@H]1OC(=O)/C=C/CC/C=C/C[C@@H](O)[C@@H]1C`, the Potency is 2.98 µM (active) in assay [1]; 3.31 µM (active) in assay [9]; 3.72 µM (active) in assay [10]; 18.6 µM (active) in [11]; 17 µM (active) in assay [17]. For the same molecule, the molecule was classed as inactive in assay [2], in assay [6], in assay [13], in [14] and in [15]. Further, the Potency entry in assay [3], in assay [4], in [5], in assay [7], in assay [8] and in assay [12] was “inactive” each time. Also, the Potency entry in [16] is “inactive”.

Turning to `COc1cc([C@@H]2c3cc4c(cc3C[C@@]3(O[C@@H]5O[C@H](CO)[C@@H](O)[C@H](O)[C@H]5O)COC(=O)[C@H]23)OCO4)cc(OC)c1OC`, the Potency result in assay [1], in [3], in assay [4], in assay [5], in assay [7] and in assay [8] was “inactive” throughout. The Potency result in [18], in [9], in assay [12], in assay [19] and in assay [16] was “inactive” in each case. Moreover, the outcome in assay [2], in assay [6], in [13], in assay [14] and in [15] was inactive. Further, the Potency in [11] is 0.066 µM (active); in assay [17] it was 0.048 µM (active).

Take `CC(C)=CCC/C(C)=C/Cc1cc([C@@H]2CC(=O)c3c(cc(O)c(CC=C(C)C)c3O)O2)ccc1O`: the molecule was called inactive in [2], in [6], in assay [13], in [14] and in assay [15]. The Potency entry in assay [3], in [4], in assay [5], in assay [8], in [18] and in [9] was “inactive” in each case. In addition, the Potency entry in assay [10], in [11], in assay [19], in assay [16] and in assay [17] was “inactive” in each case.

For `CN1CC[C@]23c4ccccc4N[C@H]1[C@]21CCN(C)[C@H]3Nc2ccccc21`, the Potency entry in [1], in [3], in [4], in assay [5], in assay [7] and in assay [8] was “inactive” throughout. Besides, the Potency entry in assay [18], in assay [9], in assay [10], in [11], in [12] and in assay [19] was “inactive” throughout. For the same molecule, the Potency entry in assay [16] and in assay [17] was “inactive” in each case. Besides, the call in assay [2], in assay [6], in assay [14] and in assay [15] was inactive.

For the molecule `COC(=O)C1=C[C@]23C[C@@H](C)CC[C@@H]2[C@@]2(C)CC[C@@H](C(C)C)[C@@](O)(O3)[C@@H]12`, the Potency in assay [1] was 18.8 µM (active). Further, the molecule was called inactive in assay [2], in assay [13], in assay [14] and in [15]. In addition, the Potency entry in assay [4], in [5], in assay [7], in assay [8], in assay [18] and in [9] was “inactive” in each case. The Potency result in [10], in assay [11], in assay [12], in [19], in assay [16] and in [17] was “inactive” each time.

In the case of `CO[C@H]1/C=C/CCCCC(=O)O[C@@H](/C(C)=C/[C@H](C)C(=O)C[C@H](O)CC2CC(=O)NC(=O)C2)[C@@H](C)C1`, the molecule was classed as inactive in assay [2], in assay [6], in assay [13], in assay [14] and in assay [15]. Further, the Potency result in assay [3], in [4], in assay [5], in assay [7], in assay [8] and in assay [18] was “inactive” each time. Moreover, the Potency result in assay [12], in assay [19] and in [16] was “inactive” each time. Further, the Potency in assay [9] is 20.9 µM (active).

Turning to `CN1CC[C@@]23c4ccccc4N[C@@H]1[C@@]21CCN(C)[C@@H]3Nc2ccccc21`, the Potency result in assay [1], in assay [3], in [4], in assay [5], in assay [7] and in assay [8] was “inactive” in each case. In addition, the Potency result in [18], in assay [9], in assay [10], in [11], in assay [12] and in assay [19] was “inactive” each time. Moreover, the Potency result in assay [16] and in assay [17] was “inactive” in each case. For the same molecule, the molecule was called inactive in [2], in assay [6], in assay [14] and in assay [15].
